# About 79,000 compounds went through this panel and 15% of them were active in at least one assay; those are over-represented in the sample as a whole. A number with no mark means an inactive call. Activity calls are given as the source filed them. Rule as the data show it: active = growth inhibition above about 70%; inactive = the rest.
# Tests used:
# [1] = NCI Yeast Anticancer Drug Screen. Data for the rad52 strain (AID 147);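 also: 0% = growth of vehicle-treated control cultures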; settings: S. cerevisiae rad52 mutant growth inhibition, hits give high values
# Summary of the method: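 Compounds are applied to a genetically defined yeast strain lacking normal DNA damage repair, and inhibition of growth is expressed relative to cultures given vehicle only.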
# [2] = NCI Yeast Anticancer Drug Screen. Data for the wt1 strain (AID 149);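 also: 0% = growth of vehicle-treated wt1 cultures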; settings: S. cerevisiae wt1 strain (SPY 50644) growth inhibition, hits give high values
# Summary of the method: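 Compounds are added to wt1 yeast cultures. Growth is then measured. Inhibition is expressed relative to vehicle-treated controls.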
# [3] = NCI Yeast Anticancer Drug Screen. Data for the rad50EPP+ strain (AID 151);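 also: 0% = growth of vehicle-treated control cultures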; settings: S. cerevisiae rad50 mutant strain, hits give high values
# Summary of the method: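 Compounds were applied to the rad50EPP+ yeast strain, which bears a defined DNA repair alteration, and growth inhibition was determined relative to vehicle-treated cultures.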
# [4] = NCI Yeast Anticancer Drug Screen. Data for the mgt1 strain (AID 153); settings: S. cerevisiae mgt1 mutant growth inhibition, hits give high values
# Summary of the method: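 Strain: mgt1 yeast, one of a set carrying defined DNA damage repair or cell cycle control alterations. Compound-treated growth compared with vehicle.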
# [5] = NCI Yeast Anticancer Drug Screen. Data for the rad50 strain (AID 155);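 also: 0% = growth of vehicle-only cultures of the same strain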; settings: S. cerevisiae rad50 strain growth inhibition, hits give high values
# Summary of the method: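 Inhibition values express reduced yeast growth in compound-treated cultures relative to vehicle-treated controls.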
# [6] = NCI Yeast Anticancer Drug Screen. Data for the mec2-1 strain (AID 157); settings: S. cerevisiae mec2-1 strain, hits give high values
# Summary of the method: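 Strain: mec2-1 (DNA repair/cell cycle alteration). Compound exposure, then growth measured; inhibition expressed relative to vehicle.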
# [7] = NCI Yeast Anticancer Drug Screen. Data for the sgs1 mgt1 strain (AID 161);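 also: 0% = growth of cultures given vehicle only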; settings: S. cerevisiae sgs1 mgt1 strain, hits give high values
# Summary of the method: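 Genetically altered yeast, compound exposure, growth inhibition relative to vehicle.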
# [8] = NCI Yeast Anticancer Drug Screen. Data for the CLN2oe strain (AID 163);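 also: 0% = growth of vehicle-only control cultures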; settings: S. cerevisiae CLN2oe strain, hits give high values
# Summary of the method: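 Growth of a genetically modified yeast strain is measured after compound exposure and compared with cultures given vehicle alone.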
# [9] = NCI Yeast Anticancer Drug Screen. Data for the cln2 rad14 strain (AID 165);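 also: 0% = growth equal to vehicle treated cultures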; settings: S. cerevisiae cln2 rad14 strain, hits give high values
# Summary of the method: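 Compounds are applied to the cln2 rad14 yeast strain, and growth is then compared with that of vehicle-treated cultures to give inhibition.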
# [10] = NCI Yeast Anticancer Drug Screen. Data for the bub3 strain (AID 167); settings: S. cerevisiae bub3 mutant strain, hits give high values
# Summary of the method: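 Steps: expose the mutant yeast strain to compound; grow alongside vehicle-treated cultures; measure growth; express inhibition against the vehicle cultures.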
# [11] = NCI Yeast Anticancer Drug Screen. Data for the wt2 strain (AID 169);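 also: 0% = growth of vehicle-treated yeast cultures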; settings: S. cerevisiae wt2 strain growth inhibition, hits give high values
# Summary of the method: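 This strain belongs to a panel of yeast strains with defined genetic alterations in DNA damage repair or cell cycle control. Compounds are applied, and growth inhibition is measured against vehicle-treated cultures.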
# [12] = NCI Yeast Anticancer Drug Screen. Data for the sgs1 strain (AID 173);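 also: 0% = growth of vehicle-only control cultures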; settings: S. cerevisiae sgs1 mutant, hits give high values
# Summary of the method: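 Growth of a yeast strain bearing a defined genetic alteration is measured after compound treatment. Inhibition is expressed relative to vehicle-only controls.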
# [13] = NCI Yeast Anticancer Drug Screen. Data for the mlh1 rad18 strain (AID 175); settings: S. cerevisiae mlh1 rad18 strain growth inhibition, hits give high values
# Summary of the method: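 Read-out is yeast growth inhibition, calculated against vehicle-only controls. The compound was applied to a strain engineered with DNA damage repair alterations.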
# [14] = NCI Yeast Anticancer Drug Screen. Data for the rad18 strain (AID 177); settings: S. cerevisiae rad18 mutant growth inhibition, hits give high values
# Summary of the method: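 Growth of the mutant yeast strain after compound exposure, normalised to vehicle-only cultures.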
# [15] = NCI Yeast Anticancer Drug Screen. Data for the rad14 strain (AID 159);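 also: 0% = growth of vehicle-treated control cultures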; settings: S. cerevisiae rad14 strain growth inhibition, hits give high values
# Summary of the method: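 A mutant yeast strain defective in DNA damage repair is treated with compound; inhibition of its growth is scored against untreated, vehicle-exposed cultures.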
# [16] = NCI Yeast Anticancer Drug Screen. Data for the mlh1 strain (AID 171);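 also: 0% = growth of vehicle-treated control cultures of the same strain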; settings: S. cerevisiae mlh1 strain growth inhibition, hits give high values
# Summary of the method: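 Growth of the mutant yeast strain after compound exposure, expressed as inhibition relative to vehicle-only controls.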
# [17] = at 5.0 µM (retest, dose inferred, filed as 0.5)
# [18] = at 50.0 µM (retest, dose inferred, filed as 5.0)
structure (smiles),measurement,setting,value
BrCc1cccc2ccc3cccc(CBr)c3c12,growth inhibition,[1]; at 1.2 µM,-3%
same,growth inhibition,[1]; at 3.7 µM,-4%
same,growth inhibition,[1]; at 11.0 µM,-1%
same,growth inhibition,[1]; at 33.0 µM,2%
same,growth inhibition,[1]; at 100.0 µM,10%
same,growth inhibition,[2]; at 1.2 µM,-3%
same,growth inhibition,[2]; at 3.7 µM,-3%
same,growth inhibition,[2]; at 11.0 µM,-4%
same,growth inhibition,[2]; at 33.0 µM,-8%
same,growth inhibition,[2]; at 100.0 µM,-7%
same,growth inhibition,[3]; at 1.2 µM,-4%
same,growth inhibition,[3]; at 3.7 µM,0%
same,growth inhibition,[3]; at 11.0 µM,12%
same,growth inhibition,[3]; at 33.0 µM,18%
same,growth inhibition,[3]; at 100.0 µM,24%
same,growth inhibition,[4]; at 1.2 µM,2%
same,growth inhibition,[4]; at 3.7 µM,0%
same,growth inhibition,[4]; at 11.0 µM,1%
same,growth inhibition,[4]; at 33.0 µM,-2%
same,growth inhibition,[4]; at 100.0 µM,3%
same,growth inhibition,[5]; at 1.2 µM,-3%
same,growth inhibition,[5]; at 3.7 µM,-3%
same,growth inhibition,[5]; [17],-1%
same,growth inhibition,[5]; at 11.0 µM,0%
same,growth inhibition,[5]; at 33.0 µM,1%
same,growth inhibition,[5]; [18],85% (active)
same,growth inhibition,[5]; at 50.0 µM,66.3%
same,growth inhibition,[5]; at 100.0 µM,10%
same,growth inhibition,[6]; at 1.2 µM,-2%
same,growth inhibition,[6]; at 3.7 µM,-1%
same,growth inhibition,[6]; [17],-5%
same,growth inhibition,[6]; at 11.0 µM,-2%
same,growth inhibition,[6]; at 33.0 µM,-3%
same,growth inhibition,[6]; [18],97% (active)
same,growth inhibition,[6]; at 50.0 µM,21.8%
same,growth inhibition,[6]; at 100.0 µM,-2%
same,growth inhibition,[7]; [17],-3%
same,growth inhibition,[7]; [18],85% (active)
same,growth inhibition,[7]; at 50.0 µM,72% (active)
same,growth inhibition,[8]; at 1.2 µM,-2%
same,growth inhibition,[8]; at 3.7 µM,0%
same,growth inhibition,[8]; at 11.0 µM,-3%
same,growth inhibition,[8]; at 33.0 µM,-13%
same,growth inhibition,[8]; at 100.0 µM,-12%
same,growth inhibition,[9]; [17],-15%
same,growth inhibition,[9]; [18],21%
same,growth inhibition,[9]; at 50.0 µM,-24%
same,growth inhibition,[10]; at 1.2 µM,-12%
same,growth inhibition,[10]; at 3.7 µM,-14%
same,growth inhibition,[10]; [17],4%
same,growth inhibition,[10]; at 11.0 µM,-8%
same,growth inhibition,[10]; at 33.0 µM,-11%
same,growth inhibition,[10]; [18],50%
same,growth inhibition,[10]; at 50.0 µM,65%
same,growth inhibition,[10]; at 100.0 µM,-6%
same,growth inhibition,[11]; at 1.2 µM,-2%
same,growth inhibition,[11]; at 3.7 µM,-5%
same,growth inhibition,[11]; at 11.0 µM,-4%
same,growth inhibition,[11]; at 33.0 µM,-6%
same,growth inhibition,[11]; at 100.0 µM,-4%
same,growth inhibition,[12]; at 1.2 µM,-3%
same,growth inhibition,[12]; at 3.7 µM,-3%
same,growth inhibition,[12]; at 11.0 µM,-4%
same,growth inhibition,[12]; at 33.0 µM,-3%
same,growth inhibition,[12]; at 100.0 µM,-1%
same,growth inhibition,[13]; [17],-1%
same,growth inhibition,[13]; [18],96% (active)
same,growth inhibition,[13]; at 50.0 µM,73.5% (active)
same,growth inhibition,[14]; at 1.2 µM,-4%
same,growth inhibition,[14]; at 3.7 µM,0%
same,growth inhibition,[14]; at 11.0 µM,-1%
same,growth inhibition,[14]; at 33.0 µM,0%
same,growth inhibition,[14]; at 100.0 µM,11%
CC(C)/C(Cl)=N\OC(=O)Nc1cccc(Cl)c1,growth inhibition,[1]; at 1.2 µM,-4%
same,growth inhibition,[1]; at 3.7 µM,-7%
same,growth inhibition,[1]; at 11.0 µM,-4%
same,growth inhibition,[1]; at 33.0 µM,-3%
same,growth inhibition,[1]; at 100.0 µM,-2%
same,growth inhibition,[2]; at 1.2 µM,-2%
same,growth inhibition,[2]; at 3.7 µM,0%
same,growth inhibition,[2]; at 11.0 µM,-1%
same,growth inhibition,[2]; at 33.0 µM,-2%
same,growth inhibition,[2]; at 100.0 µM,1%
same,growth inhibition,[3]; at 1.2 µM,-2%
same,growth inhibition,[3]; at 3.7 µM,-2%
same,growth inhibition,[3]; at 11.0 µM,1%
same,growth inhibition,[3]; at 33.0 µM,2%
same,growth inhibition,[3]; at 100.0 µM,0%
same,growth inhibition,[5]; at 1.2 µM,-2%
same,growth inhibition,[5]; at 3.7 µM,-5%
same,growth inhibition,[5]; [17],8%
same,growth inhibition,[5]; at 11.0 µM,-26%
same,growth inhibition,[5]; at 33.0 µM,-1%
same,growth inhibition,[5]; [18],47%
same,growth inhibition,[5]; at 50.0 µM,69.5%
same,growth inhibition,[5]; at 100.0 µM,3%
same,growth inhibition,[6]; at 1.2 µM,0%
same,growth inhibition,[6]; at 3.7 µM,0%
same,growth inhibition,[6]; [17],-17%
same,growth inhibition,[6]; at 11.0 µM,2%
same,growth inhibition,[6]; at 33.0 µM,2%
same,growth inhibition,[6]; [18],30%
same,growth inhibition,[6]; at 50.0 µM,87.8% (active)
same,growth inhibition,[6]; at 100.0 µM,1%
same,growth inhibition,[15]; at 1.2 µM,0%
same,growth inhibition,[15]; at 3.7 µM,2%
same,growth inhibition,[15]; at 11.0 µM,0%
same,growth inhibition,[15]; at 33.0 µM,4%
same,growth inhibition,[15]; at 100.0 µM,6%
same,growth inhibition,[7]; [17],-17%
same,growth inhibition,[7]; [18],83% (active)
same,growth inhibition,[7]; at 50.0 µM,85.2% (active)
same,growth inhibition,[8]; at 1.2 µM,-4%
same,growth inhibition,[8]; at 3.7 µM,-3%
same,growth inhibition,[8]; at 11.0 µM,-6%
same,growth inhibition,[8]; at 33.0 µM,-3%
same,growth inhibition,[8]; at 100.0 µM,10%
same,growth inhibition,[9]; [17],-3%
same,growth inhibition,[9]; [18],19%
same,growth inhibition,[9]; at 50.0 µM,72.3% (active)
same,growth inhibition,[10]; at 1.2 µM,1%
same,growth inhibition,[10]; at 3.7 µM,4%
same,growth inhibition,[10]; [17],-29%
same,growth inhibition,[10]; at 11.0 µM,10%
same,growth inhibition,[10]; at 33.0 µM,12%
same,growth inhibition,[10]; [18],88% (active)
same,growth inhibition,[10]; at 50.0 µM,82.3% (active)
same,growth inhibition,[10]; at 100.0 µM,10%
same,growth inhibition,[11]; at 1.2 µM,-2%
same,growth inhibition,[11]; at 3.7 µM,-3%
same,growth inhibition,[11]; at 11.0 µM,-2%
same,growth inhibition,[11]; at 33.0 µM,-4%
same,growth inhibition,[11]; at 100.0 µM,0%
same,growth inhibition,[16]; at 1.2 µM,-1%
same,growth inhibition,[16]; at 3.7 µM,-7%
same,growth inhibition,[16]; at 11.0 µM,0%
same,growth inhibition,[16]; at 33.0 µM,0%
same,growth inhibition,[16]; at 100.0 µM,-2%
same,growth inhibition,[12]; at 1.2 µM,0%
same,growth inhibition,[12]; at 3.7 µM,1%
same,growth inhibition,[12]; at 11.0 µM,2%
same,growth inhibition,[12]; at 33.0 µM,1%
same,growth inhibition,[12]; at 100.0 µM,2%
same,growth inhibition,[13]; [17],-12%
same,growth inhibition,[13]; [18],22%
same,growth inhibition,[13]; at 50.0 µM,77.5% (active)
same,growth inhibition,[14]; at 1.2 µM,-7%
same,growth inhibition,[14]; at 3.7 µM,-8%
same,growth inhibition,[14]; at 11.0 µM,-10%
same,growth inhibition,[14]; at 33.0 µM,-24%
same,growth inhibition,[14]; at 100.0 µM,-1%

# — PubChem BioAssay (NCI)
